Bioassay records from PubChem.
RORg inh = blocks mouse ROR gamma transcriptional activity | Potency, µM (titrated, usually from 53.6 µM), without a hit: at the top dose activity change, negative = inhibition, most hits filed as inhibitors | P51450 | Drosophila S2 Gal4-RORgamma UAS-luciferase reporter, 20 h | 310,000 compounds, 5.4% hits | AID 2551; note: potency is the fitted concentration of half-maximal effect; % is set by controls: 0 for no effect and ±100 for the full control effect; nearly all actives have a fitted effect of over 60% in size
Target sequence (P51450 whole entry, looked up, the tested form may be a part): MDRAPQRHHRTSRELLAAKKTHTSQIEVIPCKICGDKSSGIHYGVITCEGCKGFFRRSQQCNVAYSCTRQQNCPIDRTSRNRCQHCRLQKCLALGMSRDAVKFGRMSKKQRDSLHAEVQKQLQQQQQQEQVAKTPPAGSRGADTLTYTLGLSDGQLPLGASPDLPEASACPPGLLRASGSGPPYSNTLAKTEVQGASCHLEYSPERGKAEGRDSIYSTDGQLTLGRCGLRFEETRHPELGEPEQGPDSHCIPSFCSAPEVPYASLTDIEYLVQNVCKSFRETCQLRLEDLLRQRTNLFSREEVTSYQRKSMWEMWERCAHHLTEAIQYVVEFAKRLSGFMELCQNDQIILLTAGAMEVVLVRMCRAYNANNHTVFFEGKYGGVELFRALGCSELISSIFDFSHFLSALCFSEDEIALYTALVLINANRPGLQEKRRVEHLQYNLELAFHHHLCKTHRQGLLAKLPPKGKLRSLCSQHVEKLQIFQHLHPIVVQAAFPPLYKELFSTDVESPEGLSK
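Luminescence from a UAS-regulated Photinus luciferase reporter in stably transfected Drosophila Schneider cells is measured; decreased signal marks ROR gamma inhibition. Fusion expression is induced by 700 uM copper sulfate for 20 hr.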
VP16 counter = inhibits Gal4-VP16 luciferase reporter, ROR gamma counter-screen. Drosophila S2 Gal4-VP16 UAS-luciferase, luminescence, 20 h. Potency, µM (series often up to 53.6 µM), inactives show top-dose activity, negative = inhibition, most hits filed as inhibitors. 310,000 compounds, 3.5% hits. AID 2546;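 note: Gal4-VP16 expression switched on by copper sulfate through the metallothionein promoter; potency is the fitted concentration of half-maximal effect; % is set by controls: 0 for no effect and ±100 for the full control effect; nearly all actives have a fitted effect of over 50% in size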
Six1-Eya2 blk = Six1/Eya2 interaction inhibition | Q15475+O00167 | AlphaScreen GST-Six1/His-Eya2 binding, biochemical; active compounds read low | activity change, % (concentration not given with the values) | 360,000 compounds, 0.56% hits; in the data active = activity change below about -65%; inconclusive = mostly about -30% to -63%; note: % is set by controls: 0 for no effect and ±100 for the full control effect
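AlphaScreen luminescence read after one hour at 37 °C in darkness. Pin-transferred compounds met GST-Six1 and His-Eya2 protein (5X stock 250 nM/500 nM) plus glutathione donor and Ni-chelate acceptor beads (5X, 50 ug/mL).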
CtBP-E1A blk = blocks the CtBP interaction with E1A; AlphaScreen GST-E1A/His-CtBP binding, 1536-well; active compounds read low; activity change, % (test concentration not listed); 340,000 compounds, 0.49% hits; in the data active = activity change below about -65%; inconclusive = mostly about -30% to -63%; note: % is set by controls: 0 for no effect and ±100 for the full control effect
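AlphaScreen with 125 nM GST-E1A and 125 nM His-CtBP (5X stocks) in Tris pH 8.0, 300 mM NaCl, BSA, Tween 20, TCEP. Compounds preincubated 2 h at 37 deg C, then glutathione donor/nickel acceptor beads added for 1 h at 37 deg C in dark.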
p53 reactivator = mutant p53 re-activation in reporter cells. H1299 p53-A138V BP100-luciferase reporter, luminescence, 24 h. Potency, µM (titrated, usually from 92.2 µM), without a hit: top-dose activity change, positive = activation, actives largely listed as activators. 320,000 compounds, 0.063% hits. AID 504706; note: potency is the fitted concentration of half-maximal effect; % of control where 0% means no effect; nearly all actives have a fitted effect of over 45% in size
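p53-null H1299 cells stably carrying temperature-sensitive p53-A138V and a BP100-luciferase reporter were pinned with compounds (4-point, 1:5 series) and held 24 hrs at 37 deg C. Luminescence was read 10 min after detection reagent.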
The depositor's hits bear a star; u = inconclusive; x = no result given; [ ] = remark or other dose. A selection: hits, their analogues and other compounds. The true share with any hit is near 5.4%. Unless noted, calls come from the whole dose curve; as a rule, active = well fitted curve in the direction sought with a large enough effect; inconclusive = small, poorly fitted or top-dose-only effect, or another doubt; inactive = no such curve, though single readings can be large; an effect the other way counts as inactive or inconclusive.

SMILES	RORg inh	VP16 counter	Six1-Eya2 blk	CtBP-E1A blk	p53 reactivator
Cc1[nH]n(-c2ccccc2)c(=O)c1N=Nc1c(Cl)cccc1Cl	13µM*	u	-23	x	x
CCCN(CCC)S(=O)(=O)c1ccc(C(=O)Nc2nc(-c3ccccc3)c(C(=O)OCC)s2)cc1	-17%	-6%	10	5	-11%
O=C(CSc1nnc(-c2cccnc2)n1Cc1ccco1)N1c2ccccc2Sc2ccccc21	13µM*	u	u	u	-5%
CSCC[C@H](NC(=O)[C@H](CC(C)C)NC(=O)[C@H](CO)NC(=O)[C@H](CCC(=O)O)NC(=O)[C@H](CC(C)C)NC(=O)[C@H](Cc1ccc(O)cc1)NC(=O)[C@H](CCCCN)NC(=O)[C@H](CCCCN)NC(=O)[C@H](C)NC(=O)[C@H](CO)NC(=O)[C@H](CC(C)C)NC(=O)[C@H](CCC(N)=O)NC(=O)CNC(=O)[C@H](CC(C)C)NC(=O)[C@H](CC(C)C)NC(=O)[C@H](CCCCN)NC(=O)[C@H](CO)NC(=O)[C@H](Cc1ccccc1)NC(=O)[C@H](CC(=O)O)NC(=O)[C@H](CO)NC(=O)[C@@H](NC(=O)[C@H](Cc1ccccc1)NC(=O)[C@@H](NC(=O)CNC(=O)[C@H](CC(=O)O)NC(=O)[C@H](C)NC(=O)[C@@H](N)Cc1cnc[nH]1)C(C)C)[C@@H](C)O)C(N)=O	-5%	-2%	x	x	x
Cc1onc(-c2ccccc2Cl)c1C(=O)Nc1nnc(Cc2ccc(Cl)cc2)s1	11µM*	u	-7	-4	-3%
CSc1cccc(NC(=S)N(CCCN2CCCC2)Cc2cccn2Cc2ccc(Cl)cc2)c1	13µM*	-2%	u	-12	14%
COc1cccc2sc(Nc3nnc(-c4ccccc4Cl)o3)nc12	2µM*	2.5µM*	-1	-3	u
CN(C)/C=N/C(=S)Nc1cc(Cl)cc(Cl)c1	20%	-1%[10 µM]	-1	-24	-4%
COc1ccc(NC(=O)Cn2cc(C(=O)C3CC3)c3ccccc32)cc1	-29%	-4%	4	4	2%
Cc1cc(C(=O)N/N=C/c2cccc(Cl)c2Cl)no1	40%	10%	-3	-9	22%
CCCCCCC(=O)NNC(=O)c1c(O)c2ccccc2n(CC)c1=O	11µM*	u	-18	-8	-2%
COc1cc(OC)cc(C(=O)OCC(=O)N(C)c2ccccc2)c1	20%	3%	-7	-8	-3%
Cc1c(C(C)NC(=O)c2cc(COc3cccc4cnccc34)on2)cnn1C (stereo not drawn)	-27%	13µM*	-5	x	-7%
Fc1ccc2nc(Nc3nc4c(F)cc(F)cc4s3)sc2c1	8.9µM*	6.3µM*	-4	-3	16%
COc1ccccc1CNc1cc(-c2ccccc2Cl)ncn1	-13%	0%	x	x	x
CCOc1ccc2nc(NC(=O)Nc3ccccc3)sc2c1	-45%	u	-1	0	15%
COc1ccc(-n2cc(-c3ccccc3)[nH]c2=S)cc1	2.2µM*	3.5µM*	-8	-8	u
CC/C(=N\NC(=O)c1ccncc1)C12CC3CC(CC(C3)C1)C2	-5%	7%	-3	-4	-3%
Cc1cc(C)n(CC(=O)N/N=C/c2cc(Br)cc([N+](=O)[O-])c2O)n1	0.63µM*	0.89µM*	u	x	-2%
Cc1cc(-c2ccccc2)nc2cc(C(=O)NCc3ccco3)nn12	-11%	21%	-3	-13	3%
C=CCOc1c(Br)cc(CNn2c(C)n[nH]c2=S)cc1OC	u	u	0	-1	8%
CCOC(=O)c1c(-c2ccc(-c3ccccc3)cc2)csc1NC(=O)CNCCN(C)C	0.63µM*	1.6µM*	-17	-27	-14%
COc1ccccc1C(=O)N/N=C(\C)c1ccc(NC(=O)Cc2ccccc2)cc1	18%	7.9µM*	-2	-2	u
Oc1c(CN2CCCCC2)ccc2cccnc12	x	x	-80*	-93*	x
COc1ccc(CN2CSC(=S)N(Cc3ccccc3)C2)cc1	u	10µM*	10	x	22%
SMILES	RORg inh	VP16 counter	Six1-Eya2 blk	CtBP-E1A blk	p53 reactivator
Cc1nnc2sc(SCc3ccc(Br)cc3)nn2c1=O	-6%	-5%	1	2	-6%
Cc1ccc(-n2ncc3c2CCCC3NC(=O)c2csnn2)cc1C (stereo not drawn)	u	3%	-13	-2	5%
CSCC[C@@H](CO)NC(=O)[C@H]1O[C@@H](n2ccc(=O)[nH]c2=O)[C@H](O)[C@@H]1O	x	x	8	15	x
O=c1cnc2cncnc2n1Cc1ccccc1	18%	0%	x	x	x
COc1ccccc1OCCC(=O)Nc1cccc(S(=O)(=O)N2CCOCC2)c1	x	x	-1	x	20%
CCN(CC)c1ccc(/C=N/NC(=O)c2ccc(O)cc2)cc1	1.1µM*	2.5µM*	x	x	x
Cc1ccc(C(NC(=O)NCCCN2CCOCC2)=C(Cl)Cl)cc1F	u	u	0	4	22%
Cc1cc(=O)n2[nH]c(C(F)(F)F)c(-c3ccccc3)c2n1	-26%	-13%	6	x	6%
CCOCCn1cnc2sc(C(=O)Nc3nc(C)c(C(=O)OCC)s3)c(C)c2c1=O	4.5µM*	-10%	x	x	2%
COc1cc(CNC2CCCCCCC2)c(Br)cc1OCCO	3%	-8%	2	4	u
CN1CC(c2ccccc2)C2(SC(=S)N(Cc3ccco3)C2=O)C12C(=O)Nc1ccccc12 (stereo not drawn)	u	u	-23	-21	-3%
COc1ccc(S(=O)(=O)N2CCN(C(=O)CCSc3ccccc3)CC2)cc1	x	x	5	-10	-7%
CC1(C(=O)NC(=S)NNC(=O)c2ccncc2)CCCCC1	5µM*	13µM*	-5	0	20%
Cc1ccc(-n2nnnc2-c2cnn(-c3ccc(F)cc3)c2C(F)(F)F)cc1	u	22µM*	3	4	-8%
CCCc1cc(NCCCn2ccnc2)n2nc(C)c(-c3ccccc3)c2n1	u	-3%	-11	-12	-7%
O=C(Nc1cccc(O)c1)c1cc(-c2ccco2)on1	13µM*	u	-3	-5	u
Cn1c(SCC(=O)NC2CC2)nnc1-c1cccs1	u	18µM*	-11	-15	35µM*
CCOc1cc(/C=C2/NC(=O)N(CC(=O)OC)C2=O)ccc1O	14%	-7%[10 µM]	-2	-2	0%
Cc1cc(C(=S)N2CCOCC2)c(C)n1-c1ccc(Cl)cc1	11%	-2%	-16	-9	8%
O=C1c2ccccc2C(=O)c2c(Nc3ccc(CCO)cc3)ccc(O)c21	-13%	u	-83*	x	-6%
CCOC(=O)C(NC(=O)c1cccc(Cl)c1)(OCc1ccc(F)cc1)C(F)(F)F (stereo not drawn)	u	20µM*	32	0	13%
COc1ccc(C(=O)NC(=S)N2CCOCC2)cc1Br	1.3µM*	1.1µM*	0	5	3%
CN(Cc1cn(C)nc1-c1cccc(Cl)c1)Cc1nccn1C	-37%	-9%	-5	x	1%
